Cruzain inh Det: cruzain (T. cruzi) inhibition with detergent | AID 1478 | purified cruzain, Z-FR-AMC fluorescence, 0.01% Triton | P25779 | Potency, µM, without a hit: max response, negative = inhibition, actives largely listed as inhibitors | 0.43% of 200,000 active;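 note: plate controls were neutral wells for no effect and buffer without enzyme for full effect; nearly all actives have a fitted effect of over 40% in size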
Target sequence (P25779 123-467 limits assumed): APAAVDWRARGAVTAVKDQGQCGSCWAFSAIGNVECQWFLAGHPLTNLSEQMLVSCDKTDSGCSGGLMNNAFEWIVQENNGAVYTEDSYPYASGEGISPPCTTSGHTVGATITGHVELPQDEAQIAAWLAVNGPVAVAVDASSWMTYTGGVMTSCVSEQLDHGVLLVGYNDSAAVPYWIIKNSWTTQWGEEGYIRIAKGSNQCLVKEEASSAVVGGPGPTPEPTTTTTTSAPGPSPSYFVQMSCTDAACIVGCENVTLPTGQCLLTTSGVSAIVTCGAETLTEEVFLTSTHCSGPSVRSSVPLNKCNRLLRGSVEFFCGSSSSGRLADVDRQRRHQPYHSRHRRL
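Z-FR-AMC hydrolysis (2 uM substrate) by cruzain (1.5 nM) monitored kinetically at ex 360/em 450 nm after 15 min room-temperature compound exposure; 0.01% Triton X-100, pH 5.5, 5 mM DTT.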
Cruzain inh noDet: cruzain (T. cruzi) inhibition without detergent | purified cruzain, Z-FR-AMC fluorescence, no detergent | 2.3% of 200,000 active | AID 1476 | Potency, µM, for inactives: max response, negative = inhibition, most hits filed as inhibitors;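 note: plate controls were enzyme without inhibitor for no effect and buffer without enzyme for full effect; nearly all actives have a fitted effect of over 40% in size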
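Detergent-free condition (0.00005% Triton X-100) in acetate buffer pH 5.5 with DTT. 1.5 nM enzyme and compound were pre-mixed 15 min, then 2 uM Z-FR-AMC substrate added; reaction progress from fluorescence change between first and third reads (60 s).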
An asterisk follows results filed as active; ? = inconclusive. Only some compounds are listed: those with a hit (about 2.5% of all), similar ones and a draw of the others. Calls come from the whole dose curve; as a rule, active = well fitted curve in the direction sought with a large enough effect; inconclusive = small, poorly fitted or top-dose-only effect, or another doubt; inactive = no such curve, though single readings can be large; an effect the other way counts as inactive or inconclusive. Potency is the fitted concentration of half-maximal effect.

SMILES	Cruzain inh Det	Cruzain inh noDet
CCc1ccc(NCc2cc3cc4c(cc3n(CC(=O)Nc3ccc(C)cc3)c2=O)OCO4)cc1	-3.3%	-21.7%
Cc1cccc(C)c1Nc1nnc(SCc2nc3ccccc3s2)s1	-8.5%	31.6µM*
COc1cccc(NC(=O)Nc2nnc(-c3ccccc3SCc3ccccc3)s2)c1	5.2%	3.16µM*
Cc1ccc2oc(=O)c3cc(C(=O)Nc4ccc(C)c(F)c4)sc3c2c1	2.1%	-2.5%
CC(Nc1oc(-c2ccccc2)nc1-c1ccc(C(F)(F)F)cc1)c1ccccc1 (stereo not drawn)	4.5%	4.1%
O=C(Nc1ccc(N2CCCCC2)cc1)c1ccc(F)cc1	3.7%	25.1µM*
COc1ccc2[nH]cc(S(=O)(=O)c3ccc(C)c(C)c3)c(=O)c2c1	0.9%	-7.6%
O=C(O)c1cc2c(ccc3ccccc32)oc1=O	?	10µM*
O=C(CSc1nnc(-c2ccc(F)cc2)c2ccccc12)Nc1c(F)cccc1F	-6.9%	15.8µM*
COc1ccccc1C(=O)OCc1cc(=O)n2nc(C3CC3)sc2n1	-1.9%	-0.5%
CCOC(=O)c1ccc(N2C(=O)c3n[nH]c(-c4cccs4)c3C2c2ccc(OCC)cc2)cc1 (stereo not drawn)	-3.1%	?
CCC(C(=O)Nc1ccc(C(=O)OC)cc1)n1c(=O)c(-c2ccccc2NC(C)=O)nc2ccccc21 (stereo not drawn)	-2.6%	1.4%
Cc1ccc(S(=O)(=O)N(CC(=O)Nc2c(C)cccc2C)c2cccc(Cl)c2)cc1	-4.7%	-10.9%
CCOc1ccc(NC(=O)CSc2nnc(NC(=O)Nc3ccccc3)s2)cc1	-0.4%	13.9%
COc1ccc(C(=O)Nc2noc3ccccc23)cc1	-3.9%	-6.9%
Cc1cccc(-n2c3c(cc(-c4nc(-c5ccc(Cl)cc5)cs4)c2=O)C(=O)CC(C)(C)C3)c1	-0.5%	-4.5%
COc1ccc(C(=O)On2c(-c3ccc(Br)cc3)nc3ccccc3c2=O)cc1	-2.1%	?
CC(C)Cn1nnnc1S(=O)(=O)CC#N	4.7%	-8.0%
Cc1ccc(NC(=O)N(Cc2cccs2)Cc2cc3cc4c(cc3[nH]c2=O)OCO4)cc1	0.0%	?
CC(=O)c1cccc(NC(=O)c2nc(-c3ccccc3)n(-c3ccccc3C)n2)c1	-5.9%	7.94µM*
O=C(c1ccco1)[C@@H]1[C@@H]2C(=O)N(c3ccc(F)cc3)C(=O)[C@@H]2[C@H]2C=Cc3ccccc3N21	-6.3%	25.1µM*
O=C(COC(=O)/C=C/c1nc2ccccc2s1)Nc1cccc2ccccc12	-5.3%	6.31µM*
N#Cc1c(N)nc(SCc2ccncc2)c(C#N)c1-c1cccs1	-5.8%	25.1µM*
O=C(NCCCc1ccccc1)c1ccccc1	5.2%	1.2%
Cc1ccc(CCNC(=O)c2ccc(CSc3nc4ccncc4n3Cc3ccc(F)cc3)cc2)cc1	4.6%	1.0%
SMILES	Cruzain inh Det	Cruzain inh noDet
CC1=NN(c2nc(-c3ccc(F)cc3)cs2)C(=O)C1	-0.4%	-0.4%
O=c1/c(=C\c2ccc(O)cc2)sc2n1C(c1ccccc1)C(c1ccccc1)=NN=2 (stereo not drawn)	-2.8%	25.1µM*
COc1ccc(C2=CC(c3ccc(OC)c(OC)c3)NC(=S)N2)cc1 (stereo not drawn)	3.5%	-2.2%
COc1ccc(-c2nc3ccccc3s2)cc1NC(=O)c1ccccc1OC	-0.8%	6.9%
CCC(Sc1nnc(-c2ccc(OC)cc2)c(-c2ccc(OC)cc2)n1)C(=O)Nc1cccc(OC)c1 (stereo not drawn)	-0.5%	?
Cc1nnc(NC(=O)CSc2nnc3c(n2)[nH]c2ccccc23)s1	-2.8%	4.8%
CCOC(=O)c1c(NC(=S)Nc2cc([N+](=O)[O-])ccc2OC)sc2c1CCCCC2	-5.6%	12.6µM*
Cc1cc(C)nc(SCc2ccc(C(=O)N/N=C/c3cccc(O)c3O)cc2)n1	-6.2%	4.0%
COc1ccc(-c2cc(C(F)(F)F)nc(SCCC(=O)Nc3c(C)cccc3C)n2)cc1	-1.2%	4.0%
O=C(Nc1cc(C(F)(F)F)ccc1Cl)c1cc(-c2cccs2)nc2ccccc12	-0.7%	9.5%
O=C1CS(=O)(=O)C2(C(=O)N(Cc3cccc(F)c3)c3ccccc32)N1c1ccccc1 (stereo not drawn)	-6.0%	10µM*
O=C(O)c1ccc(N2C(=O)CC(SC(=Nc3ccccc3)Nc3ccccc3)C2=O)cc1 (stereo not drawn)	-2.3%	-2.3%
CS(=O)(=O)N(Cc1ccccc1)c1ccc(C(=O)Nc2cccc(Cl)c2)cc1	-7.1%	-14.3%
CCOC(=O)C(C)NC(=O)c1c2c(nc3ccccc13)C(=O)N(C1CCCCC1)C2 (stereo not drawn)	-3.4%	1.0%
Cc1cccc(-c2nc3c(cnn3-c3ccccc3)c(=O)n2-c2ccc(Br)cc2)c1	-11.3%	-8.6%
Cc1ccc(S(=O)(=O)/N=C2/C=C(Sc3ncn[nH]3)C(=O)c3ccccc32)cc1	-7.2%	?
COc1ccccc1Nc1sc(C(=O)c2ccc(C)cc2C)c(N)c1S(=O)(=O)c1ccccc1	-1.3%	7.94µM*
CC(C)(C)c1ccc(OCC(=O)O)c(Cl)c1	1.6%	12.2%
COc1ccc(CNC(=O)CCc2c(C)c3cc4c(C)coc4c(C)c3oc2=O)cc1OC	0.0%	15.8%
CCN(CC)c1ccc2cc(-c3nc(-c4ccc(Cl)cc4Cl)cs3)c(=O)oc2c1	1.7%	8.0%
O=c1c(Cl)c(N2CCN(c3ccc(F)cc3)CC2)cnn1-c1nc2ccccc2s1	2.9%	?
Cc1ccc(S(=O)(=O)N2CCN(CC(=O)NC3CCCc4ccccc43)CC2)cc1C (stereo not drawn)	0.9%	?
C=CCn1c(SCC(=O)N2CCCC2)nc2scc(-c3cccs3)c2c1=O	-0.7%	1.7%
N#Cc1c(Sc2ncc(C(F)(F)F)cc2Cl)nsc1C/C=N\OCc1c(F)cccc1Cl	-5.9%	3.98µM*
N#Cc1ccc(Oc2ccc(-c3nc4ccccc4nc3-c3ccccc3)cc2)cc1C#N	-4.2%	?
SMILES	Cruzain inh Det	Cruzain inh noDet
CC(=O)N1CC=CC1(C)C(=O)NCC1CC1 (stereo not drawn)	13.0%	-2.8%
CCCC1=Nc2cc(C(=O)NC3CCCCC3)ccc2Sc2ccc(C)cc21	1.6%	-18.3%
COc1ccc2cc3cc(C(=O)NCc4ccco4)oc3nc2c1	-8.0%	5.6%
O=C(COc1ccccc1Cl)Nc1cc(-c2ccccc2F)nn1-c1ccccc1	3.8%	2.8%
Cc1cccc(OCC(=O)NC(Cc2ccccc2)C(=O)O)c1 (stereo not drawn)	-2.5%	4.4%
O=S(=O)(c1ccc(Cl)cc1)n1ccc(-c2cccc(OCc3c(F)cccc3Cl)c2)n1	3.6%	20µM*
COC(=O)c1c(NC(=O)Cc2ccccc2)sc(C)c1C	-8.0%	-8.6%
O=C(N/N=C/c1cccc(OC2CSC2)c1)c1ccccc1O	-1.3%	10µM*
Cc1ccc(S(=O)(=O)c2nc(-c3cccs3)oc2SCc2ccc(F)cc2)cc1	-5.3%	-14.6%
CCCCCc1ccc(-c2ccc(/C=C/C(N)=O)cc2)nc1	-1.0%	12.6µM*
N[C@H](Cn1ccc(=O)n(Cc2ccccc2C(=O)O)c1=O)C(=O)O	5.0%	-5.3%
CCCOc1cc(N(CC)CC)ccc1/C=C(/C#N)c1nc2ccc(C)cc2[nH]1	-2.2%	20µM*
Cc1cc(C)c2oc(-c3ccc(C)c(NC(=S)NC(=O)c4cccs4)c3)nc2c1	6.4%	7.94µM*
CC(=O)[C@@H]1[C@H]2[C@H](C(=O)[C@H]3OC[C@@H]2O3)[C@H]2C=Cc3ccccc3N21	-3.8%	?
O=C(C(Cc1ccccc1)N1C(=O)C2C3C=CC(C3)C2C1=O)N1CCCCCC1 (stereo not drawn)	-0.5%	15.9%
O=C(Nc1nc(-c2ccccc2)cs1)c1cccc([N+](=O)[O-])c1	-2.6%	?
CCOc1cc(C2NC(=O)c3c(sc4c3CCN(C)C4)N2)ccc1OC(=O)c1ccccc1Cl (stereo not drawn)	-6.7%	9.2%
COc1ccc(N2CCN(C(=O)CSc3nnc4c5cc(C)ccc5n(C)c4n3)CC2)cc1	-1.7%	?

Assay outcomes as filed in PubChem BioAssay.
